Laboratory results as given in PubChem BioAssay AID652257 (The Scripps Research Institute Molecular Screening Center, 2013).
In all, about 370,000 compounds went through this assay and about 4,800 (1.3%) were called active. Only a selection was taken, and actives are over-represented in it overall. Values without a mark were called inactive.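 Rule for the calls: active = inhibition above about 21% made by adding two undisclosed values (limit read from the data); inactive = the rest.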

These molecules were tested against Protein arginine N-methyltransferase 1 (Homo sapiens) (UniProt Q99873) (assay: PRMT1 methyltransferase inhibitors, primary screen, biochemical, fluorescence polarization (AID 652257)). Conditions: recombinant PRMT1, activity-based probe fluorescence polarization; at 2.79 µM; active compounds read high.
Chain of Protein arginine N-methyltransferase 1 (Homo sapiens) (Q99873 whole entry, looked up): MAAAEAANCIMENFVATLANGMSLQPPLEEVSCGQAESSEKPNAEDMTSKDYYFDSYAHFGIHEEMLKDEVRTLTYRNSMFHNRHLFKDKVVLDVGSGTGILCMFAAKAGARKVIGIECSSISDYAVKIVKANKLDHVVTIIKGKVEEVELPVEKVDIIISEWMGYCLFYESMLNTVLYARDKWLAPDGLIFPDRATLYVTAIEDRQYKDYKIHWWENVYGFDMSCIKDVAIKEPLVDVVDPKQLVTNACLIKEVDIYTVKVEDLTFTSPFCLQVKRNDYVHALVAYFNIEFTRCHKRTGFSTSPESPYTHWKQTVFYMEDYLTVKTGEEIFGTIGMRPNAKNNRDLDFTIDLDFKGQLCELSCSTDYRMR

Structure (SMILES) | inhibition
COc1ccc(OCCCC(=O)Nc2nnc(C3CCCO3)s2)cc1 (configuration not stated) | 2.04%
COc1ccc(Cn2cc(CN3[C@@H](CC(C)C)COc4cc(Br)ccc4S3(=O)=O)nn2)cc1 | -4.17%
N#C/C(=C/c1ccc(N2CCCCC2)o1)C(=O)NCCc1c[nH]c2ccccc12 | -51.4%
CCOC(=O)Nc1ccc(S(=O)(=O)N(C)C(C)C)cc1 | 1.03%
O=C1CC[C@@H](COc2ccc3[nH]cc(-c4ccccc4)c3c2-c2ccccc2)N1 | -0.73%
CC(=O)Nc1ccc(C(=O)Nc2nc(-c3cc(C)n(Cc4ccccc4)c3C)cs2)cc1 | 25.2% (active)
O=C(COC(=O)c1ccccc1SCC(=O)N1CCCC1)Nc1ccccc1OC(F)F | 2.04%
Cc1cc(NC(=O)CCN2CCN(Cc3ccccc3)CC2)ccc1Br | 0.6%
O=C(O)C(CCc1ccccn1)c1ccccc1 (configuration not stated) | 0.25%
FC(F)(F)c1nc2ccccc2nc1N/N=C/c1ccc(Cl)cc1 | 66.9% (active)
O=C(Oc1ccccc1C(=S)N1CCCCC1)c1cc([N+](=O)[O-])cc([N+](=O)[O-])c1 | 41.9% (active)
Cc1ccc(S(=O)(=O)N2CCN(C(=O)c3ccccc3-c3nc4ccccc4s3)CC2)c(C)c1 | 6.86%
Cc1ccc(C(c2sc3nc(C)nn3c2O)N2CCN(c3ccccc3)CC2)cc1 (configuration not stated) | -1.11%
O=C1CCCCC1Sc1ccc(Cl)cc1[N+](=O)[O-] (configuration not stated) | 48.8% (active)
O=C1CC[C@@]23CCCN2C(=O)CCC[C@H]3[C@H]1Cc1ccccc1 | 2.04%
Cc1cc(C)c2nc(-c3ccco3)cc(C(=O)O)c2c1 | 36.4% (active)
Cc1ccc(N)cc1CN1CCN(c2ncc(Cc3ccccc3)cn2)CC1 | -1.39%
O=C(CSc1nnc(COc2ccccc2)n1Cc1ccco1)c1ccc2ccccc2c1 | 4.78%
O=C(COC(=O)Cn1cnc2ccccc2c1=O)NCC12CC3CC(CC(C3)C1)C2 | -1.36%
CC(CCN1CCC(C(O)(c2ccccc2)c2ccccc2)CC1)Oc1ccc([N+](=O)[O-])cc1Cl (configuration not stated) | -5.87%
CCn1c(=S)[nH]c2sc3c(c2c1=O)CCCCC3 | -0.49%
COC(=O)c1c(-c2ccc(OC)cc2)c2c(c3c4ccccc4n(S(=O)(=O)c4ccc(C)cc4)c13)C(=O)N(C)C2 | 3.01%
CCOc1ccc(NC(=O)CCCCCN2C(=O)[C@@H]3Cc4ccccc4CN3C2=O)cc1 | 0.46%
COCC(C)NC(=O)CSc1nc2nn(-c3ccccc3)c(=O)c-2c2n1CCCCC2 (configuration not stated) | 5.41%
COc1ccc(NC(=O)c2ccc(C#CC(C)(C)O)cc2)cc1 | 25.5% (active)
Nc1nc(CC(=O)CSc2ccc(Cl)cc2)nc(Nc2ccc(F)cc2)n1 | -4.39%
O=C1Nc2ccccc2OC1CC(=O)N1CCCCCCC1 (configuration not stated) | 1.11%
